The values below come from the supplement of paper PMC12350171.

Structures are written as SMILES. Counter-ions that a name gives are not always drawn. Values without a mark were called inactive.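 The calls were made as follows: active = AUC significantly below DMSO controls by Student t-fit with adjusted P under 0.01; inactive = not significantly reduced.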

The assay relates to Haemophilus parainfluenzae. Kind of assay: growth AUC normalised to DMSO control (fraction of control); higher = less growth inhibition, active = hit call of the paper. To be noted: 20 µM. The method, boiled down:
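Hemin and NAD were added to the medium for Haemophilus parainfluenzae. All pathogens, after two anaerobic passages, were inoculated at a starting OD578 of 0.01 into pre-reduced mGAM plates with 20 μM compound and 1% DMSO under breathable seals, and OD578 was read hourly for 24 h in three biological replicates. AUC of each growth curve was obtained with the trapezoidal rule up to the exponential-to-stationary transition and normalised to DMSO controls from the same plate.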
Take `CC(C)OC(=O)C(C)(C)Oc1ccc(C(=O)c2ccc(Cl)cc2)cc1` [Fenofibrate]: the “growth AUC normalised to DMSO control” value was 0.961. Turning to `CCC[C@@H]1C[C@@H](C(=O)N[C@@H]([C@H]2O[C@H](SC)[C@H](O)[C@@H](O)[C@H]2O)[C@H](C)Cl)N(C)C1` [Clindamycin hydrochloride], the “growth AUC normalised to DMSO control” value was 0.0463 (active). Under `CCN(CC)CCOC(=O)C(c1ccccc1)c1ccccc1` [Adiphenine hydrochloride] stands 1.02; under `CCc1nn(CCCN2CCN(c3cccc(Cl)c3)CC2)c(=O)n1CCOc1ccccc1` [Nefazodone hydrochloride], 0.942; under `CC(C)C(=O)Nc1ccc([N+](=O)[O-])c(C(F)(F)F)c1` [Flutamide], 1.09. Under `Cc1noc(NS(=O)(=O)c2ccc(N)cc2)c1C` [Sulfisoxazole] stands 0.939; under `NC[C@H]1O[C@H](O[C@H]2[C@H](O)[C@@H](O[C@H]3O[C@H](CO)[C@@H](O)[C@H](N)[C@H]3O)[C@H](N)C[C@@H]2N)[C@H](N)C[C@@H]1O` [Tobramycin], 0.0457 (active). On to `CC(C)(C(=O)c1cccnc1)c1cccnc1` [Metyrapone], for which the “growth AUC normalised to DMSO control” value is 0.991. With `CC(C)Cn1cnc2c(N)nc3ccccc3c21` [Imiquimod] the figure was 1.08; with `CC(=O)O[C@H]1C[C@@]2(C)[C@@H](C[C@@H](O)[C@H]3[C@@]4(C)CC[C@@H](O)[C@@H](C)[C@@H]4CC[C@@]32C)/C1=C(\CCC=C(C)C)C(=O)O` [Fusidic acid sodium salt], 0.345 (active); with `CC(C)(C)NC(=O)[C@@H]1C[C@@H]2CCCC[C@@H]2CN1C[C@@H](O)[C@H](Cc1ccccc1)NC(=O)[C@H](CC(N)=O)NC(=O)c1ccc2ccccc2n1` [Saquinavir mesylate], 1.63. With `Nc1ccn([C@H]2CC[C@@H](CO)O2)c(=O)n1` [Zalcitabine] the figure was 1.06; with `Cc1cn([C@H]2C=C[C@@H](CO)O2)c(=O)[nH]c1=O` [Stavudine], 1.02; with `CC[C@@]1(O)C(=O)OCc2c1cc1n(c2=O)Cc2cc3c(CN(C)C)c(O)ccc3nc2-1` [Topotecan], 0.984. As for `CC1=C(C(=O)O)N2C(=O)[C@@H](NC(=O)[C@H](N)c3ccc(O)cc3)[C@H]2SC1` [Cefadroxil], the “growth AUC normalised to DMSO control” value is 0.949.

As to `O=C1NCN(c2ccccc2)C12CCN(CCCC(c1ccc(F)cc1)c1ccc(F)cc1)CC2` [Fluspirilene], the “growth AUC normalised to DMSO control” value was 1.05. Under `CC(C)[C@H](N)C(=O)OCCOCn1cnc2c(=O)nc(N)[nH]c21` [Valacyclovir hydrochloride] stands 0.99; under `COc1ccc(-c2cc(=S)ss2)cc1` [Anethole-trithione], 1.05; under `CCN(CC)CCNC(=O)c1cc(Cl)c(N)cc1OC` [Metoclopramide monohydrochloride], 0.991. On to `C#C[C@]1(O)CC[C@H]2[C@@H]3CCC4=C(CCC(=O)C4)[C@H]3CC[C@@]21C` [Norethynodrel], for which the “growth AUC normalised to DMSO control” value is 0.989.

For the compound `C[C@H](CCC(=O)O)[C@H]1CC[C@H]2[C@@H]3[C@H](O)C[C@@H]4C[C@H](O)CC[C@]4(C)[C@H]3CC[C@]12C` [Chenodiol], the “growth AUC normalised to DMSO control” value was 0.95. With `C#C[C@]1(OC(C)=O)CC[C@H]2[C@@H]3CCC4=C[C@@H](OC(C)=O)CC[C@@H]4[C@H]3CC[C@@]21C` [Ethynodiol diacetate] the figure was 0.974; with `O=C1c2ccccc2C(=O)C1c1ccccc1` [Phenindione], 0.973. With `Cc1cc2cc3c(C)cc(=O)oc3c(C)c2o1` [Trioxsalen] the figure was 1.02. Under `CN(C)CCCOc1nn(Cc2ccccc2)c2ccccc12` [Benzydamine hydrochloride] stands 0.964; under `N=C(N)N/N=C/c1c(Cl)cccc1Cl` [Guanabenz acetate], 0.972; under `CC1CCc2cc(F)cc3c(=O)c(C(=O)O)cn1c23` (centres undefined) [Flumequine], 0.066 (active). For the compound `CCCC(=O)Nc1ncnc2c1ncn2[C@@H]1O[C@@H]2COP(=O)(O)O[C@H]2[C@H]1OC(=O)CCC` [Bucladesine sodium salt], the “growth AUC normalised to DMSO control” value is 1. Regarding `CCN(CC)CCOC(=O)C1(C2CCCCC2)CCCCC1` [Dicyclomine hydrochloride], the “growth AUC normalised to DMSO control” value is 0.87. With `C[C@]12CC[C@@H]3c4ccc(O)cc4CC[C@H]3[C@@H]1C[C@@H](O)[C@@H]2O` [Estriol] the figure was 1.02; with `CC[C@@H](CO)NCCN[C@@H](CC)CO` [Ethambutol dihydrochloride], 0.809; with `CC(C(=O)O)c1ccc(C(=O)c2cccs2)cc1` (centres undefined) [Suprofen], 0.987.

For the compound `COc1cc(C(=O)NS(=O)(=O)c2ccccc2C)ccc1Cc1cn(C)c2ccc(NC(=O)OC3CCCC3)cc12` [Zafirlukast], the “growth AUC normalised to DMSO control” value was 0.825. Under `CO[C@H]1/C=C/O[C@@]2(C)Oc3c(C)c(O)c4c(O)c(c(/C=N/N5CCN(C)CC5)c(O)c4c3C2=O)NC(=O)/C(C)=C\C=C\[C@H](C)[C@H](O)[C@@H](C)[C@@H](O)[C@@H](C)[C@H](OC(C)=O)[C@@H]1C` [Rifampicin] stands 0.0335 (active). With `CN[C@@H]1[C@H](O[C@H]2[C@H](O[C@H]3[C@H](O)[C@@H](O)[C@H](N=C(N)N)[C@@H](O)[C@@H]3N=C(N)N)O[C@@H](C)[C@]2(O)C=O)O[C@@H](CO)[C@H](O)[C@H]1O` [Streptomycin sulfate], the “growth AUC normalised to DMSO control” value was 0.633 (active). As for `CC(C)NC(=N)NC(=N)Nc1ccc(Cl)cc1` [Proguanil hydrochloride], the “growth AUC normalised to DMSO control” value is 0.973. Under `Cc1ncc([N+](=O)[O-])n1CC(O)CCl` (centres undefined) [Ornidazole] stands 1. With `OCCN1CCN(CCCN2c3ccccc3Sc3ccc(C(F)(F)F)cc32)CC1` [Fluphenazine dihydrochloride] the figure was 0.999; with `OC(Cn1cncn1)(Cn1cncn1)c1ccc(F)cc1F` [Fluconazole], 1.07.
